# In ChEMBL document CHEMBL3988442, “University of Dundee, Small-Polar-MMV Screening Library” (2021):
# In all, about 48,000 compounds went through this assay and about 13,000 (27%) showed an effect of 50% or more. Some of the results follow.
# Test system: Wolbachia pipientis
# Test: Anti-Wolbachia Cell-Based Screen
# Format: functional
# Design: scale not given: in the data most compounds retested in dose-response had high values
# Details: 5 µM
row,Structure (SMILES),Percent Effect
1,FC(F)(F)c1cc(N2CCc3ncnc(NC4CC4)c3CC2)ncn1,-22.18%
2,CN(Cc1ccncc1)C1COC2(CCN(c3ncc(F)cn3)CC2)C1.O=C(O)C(F)(F)F.O=C(O)C(F)(F)F (stereo unspecified),-12.58%
3,COc1cc(C(=O)N2CCC(Nc3cccnc3)CC2)ccc1C,66.95%
4,O=C1NCCCc2[nH]c(-c3nc(C4CCCCC4)no3)nc21,4.619%
5,O=S(=O)(NCCn1ccc(-c2ccncc2)n1)C1CC1,-3.151%
6,CCN1CCNC(=O)C12CCN(S(=O)(=O)c1ccc(OC)cc1)CC2,15.65%
7,Cn1cccc1C(O)CNC(=O)COc1ccccc1F (stereo unspecified),-2.595%
8,Cn1ncc2c(=O)[nH]c(CN3CCCc4cc(F)cc(F)c43)nc21,-18.5%
9,CC(=O)Nc1ccc(S(=O)(=O)Nc2c(F)cccc2F)cc1,12.85%
10,CCN1CCC2(CC1)CC(NC(=O)c1csnn1)c1ccccc1O2.O=C(O)C(F)(F)F (stereo unspecified),-74.83%
11,CC1CCN(C(=O)[C@H]2C[C@@H]3CCN(CC4CCOCC4)C[C@@H]3O2)CC1.O=C(O)C(F)(F)F,-3.152%
12,CSCCC(=O)N1CCCC(n2ccnc2)C1 (stereo unspecified),98.51%
13,CC1(C(=O)NCCCOc2ccccc2F)CC(=O)N2C=CC=CC2=N1 (stereo unspecified),94.6%
14,O=C(C1CCCO1)N1CCc2ncnc(NC3CCC3)c2CC1.O=C(O)C(F)(F)F (stereo unspecified),103.9%
15,COc1ccccc1CN(Cc1nc(C)no1)C1CC1,102.6%
16,CC(C)N1CCO[C@@H]2CN(C(=O)NCc3ccccc3)CC[C@@H]2C1.O=C(O)C(F)(F)F,99.72%
17,CCN1CCCC1Cn1ccc2ccc(C(=O)OC)cc2c1=O (stereo unspecified),-21.42%
18,O=C(NCC1(O)COCCN(Cc2ccc(O)cc2)C1)c1cnccn1 (stereo unspecified),136.8%
19,CCC1=N[C@@]2(CC[C@@H]3CN(S(=O)(=O)CC)C[C@@H]32)C(=O)N1CCOC,-7.119%

row,Structure (SMILES),Percent Effect
1,COCC(=O)N1CCC2(CCN(Cc3ccccn3)CC2)CC1,-21.07%
2,CCCc1nc(C(=O)N2CCCn3nc(CCC(=O)O)cc3C2)cs1,-10.82%
3,COc1ccc(S(=O)(=O)C(F)(F)F)cc1NC(=O)CSC,25.38%
4,CC(C)Nc1nc2c(c(N(C)C)n1)CCN(C(=O)c1cc[nH]n1)CC2,-2.807%
5,Cc1cc(C)c(C(=O)N2CCC3(CCCN(CC(C)(C)C)C3)C2)[nH]1 (stereo unspecified),-1%
6,O=C(NCCn1ccc(-c2ccccn2)n1)c1ccncc1,-7.154%
7,COc1c(CNC2CCc3cc(Cl)ccc32)c(C)nn1C (stereo unspecified),202%
8,CN1CCN(c2ccc(NC(=O)c3ccccn3)c(C(F)(F)F)c2)CC1,-8.677%
9,O=C(CCNCc1cc(O)c2cc(F)ccc2n1)N1CCCC1,24.8%
10,O=C(C1CCC2(CCN(CC3CCOCC3)CC2)O1)N1CCCC1.O=C(O)C(F)(F)F (stereo unspecified),-34.36%
11,COCCN1C[C@@H]2CCCO[C@@H]2[C@H](NC(=O)c2cnccn2)C1.O=C(O)C(F)(F)F,-16.42%
12,COc1ccc(C[C@H]2CN(c3nnc(C)s3)CC[C@H]2OC)cc1.O=C(O)C(F)(F)F,100.4%
13,CCCn1cnnc1CN(C)C(=O)C1CCC(=O)N(C2CCCC2)C1 (stereo unspecified),-9.656%
14,CCOc1ccc(SCCS(=O)(=O)CC)cc1,102.3%
15,Cc1cccc(N2CCC(NC(C)c3cccs3)CC2)n1 (stereo unspecified),-26.34%
16,Cl.Cl.O[C@@H]1C[C@@](CNCC2CC2)(COc2cccnc2)C[C@@H]1O,-8.613%
17,Cc1nn(C(C)C)c(C)c1S(=O)(=O)Nc1cccc(C(=O)O)c1,0.846%
18,CCN(Cc1cccs1)C(=O)c1ccc(=O)n(C)c1,17.88%
19,O=C(c1ccoc1)N1CCC(O)(C(F)(F)F)CC1,69.76%

row,Structure (SMILES),Percent Effect
1,CCCn1ncc(C(=O)N(Cc2cccnc2)C[C@@H]2CCC(=O)N2)c1C,-6.874%
2,CC(C)CCN1CC2(CCN(C(=O)C3(C)CC3)CC2)OC1=O,1.386%
3,O=C(NC1CCC(C(=O)N2CCSCC2)CC1)N1CCOCC1 (stereo unspecified),-2.912%
4,CCC1(CO)CCCN(c2ncccc2C#N)C1 (stereo unspecified),13.06%
5,CC(C)C1CN(C(=O)Nc2cnn(CC(F)F)c2)CCS1 (stereo unspecified),-11.36%
6,CC(=O)Nc1nc(CN2CCOC(Cn3nc(C)cc3C)C2)cs1 (stereo unspecified),94.09%
7,COc1ccc(/C=C/CN2CCC3(C2)CN(C)C(=O)O3)cc1 (stereo unspecified),-32.82%
8,Cc1cn2nc(N3CCCC3Cn3nc(C)cc3C)sc2n1 (stereo unspecified),8.981%
9,N#Cc1ccnc(N2CCN(CC(O)c3ccc(F)cc3F)CC2)c1 (stereo unspecified),-23.85%
10,CCC(CC)NC(=O)c1ccc2nnc(C3CCN(C(C)=O)C3)n2c1 (stereo unspecified),-17.88%
11,Cc1ccc(NC2CCN(C(=O)C(C)n3cncn3)CC2)nn1 (stereo unspecified),101.5%
12,CN(C)CCN1CCC2(CCCN(Cc3cccn3C)C2)C1=O.O=C(O)C(F)(F)F.O=C(O)C(F)(F)F (stereo unspecified),-29.62%
13,O=C1CCCCN1CC(=O)N1CCCC(c2ccccc2)C1 (stereo unspecified),-3.382%
14,CN(C)CCOCC1CN(C(=O)c2ccnnc2)Cc2ccnn2C1.O=C(O)C(F)(F)F.O=C(O)C(F)(F)F (stereo unspecified),5.316%
15,Cc1c[nH]c(C2CCCN(C(=O)CCc3c(C)n[nH]c3C)C2)n1 (stereo unspecified),139.5%
16,Cc1ccnc(NCCNC(=O)CCNC(=O)c2ccccc2F)c1,6.973%
17,Cc1cnc(CN2CCN(C(C)c3nc(C4CC4)no3)CC2)cn1 (stereo unspecified),13.95%
18,O=C(NC[C@H]1OC[C@@H]2CN(Cc3ccco3)CC[C@@H]21)c1cccnc1.O=C(O)C(F)(F)F.O=C(O)C(F)(F)F,98.92%
